Measurements published in PubChem BioAssay (NCATS).
Inconclusive results are not listed. Calls of active or inactive are those of the source. Unless noted, calls follow the shape of the dose curve; as a rule, active = well fitted curve in the direction sought with a large enough effect; inconclusive = small, poorly fitted or top-dose-only effect, or another doubt; inactive = no such curve, though single readings can be large; an effect the other way counts as inactive or inconclusive.

Key:
[1] = biological target: ATP-dependent 6-phosphofructokinase (Trypanosoma brucei brucei) (UniProt O15648); assay: qHTS Assay to Find Inhibitors of T. brucei phosphofructokinase: hit validation (AID 492961);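 also: luminescence reports ADP formed as PFK phosphorylates fructose-6-phosphate with ATP; series mostly up to about 51 µM; % is scaled to controls: 0 for no effect and ±100 for the full control effect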
Sequence of ATP-dependent 6-phosphofructokinase (Trypanosoma brucei brucei) (O15648 whole entry, looked up): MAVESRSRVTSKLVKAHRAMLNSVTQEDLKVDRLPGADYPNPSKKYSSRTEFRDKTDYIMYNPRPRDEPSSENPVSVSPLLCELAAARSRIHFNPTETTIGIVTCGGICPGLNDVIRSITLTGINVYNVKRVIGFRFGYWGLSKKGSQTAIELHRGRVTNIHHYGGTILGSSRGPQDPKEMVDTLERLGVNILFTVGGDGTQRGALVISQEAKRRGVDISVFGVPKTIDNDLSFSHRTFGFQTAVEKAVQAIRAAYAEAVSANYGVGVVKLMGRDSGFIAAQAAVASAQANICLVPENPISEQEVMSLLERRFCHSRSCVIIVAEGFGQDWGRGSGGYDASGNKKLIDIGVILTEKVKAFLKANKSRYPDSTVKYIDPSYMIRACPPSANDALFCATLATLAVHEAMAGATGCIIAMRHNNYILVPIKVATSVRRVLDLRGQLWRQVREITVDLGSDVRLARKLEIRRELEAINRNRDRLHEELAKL
In short: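 PFK 1.25 nM, F6P 0.5 mM, ATP 0.1 mM, MgCl2 5 mM, 0.1 M TEA pH 8.0, Tween20 0.01%, BSA 0.1%; 45 min RT. ADP-Glo two-step detection, luminescence. qHTS titration; curve fitting with curve-class categorization.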

[2] = biological target: Thioredoxin reductase 1, cytoplasmic (Rattus norvegicus) (UniProt O89049); assay: qHTS Assay for Inhibitors of Mammalian Selenoprotein Thioredoxin Reductase 1 (TrxR1) (AID 488773); settings: Potency: inhibition; also: nearly all actives have a fitted effect of over 40% in size; also: potency is read from the fitted curve at half-maximal effect
Sequence of Thioredoxin reductase 1, cytoplasmic (Rattus norvegicus) (O89049 whole entry, looked up): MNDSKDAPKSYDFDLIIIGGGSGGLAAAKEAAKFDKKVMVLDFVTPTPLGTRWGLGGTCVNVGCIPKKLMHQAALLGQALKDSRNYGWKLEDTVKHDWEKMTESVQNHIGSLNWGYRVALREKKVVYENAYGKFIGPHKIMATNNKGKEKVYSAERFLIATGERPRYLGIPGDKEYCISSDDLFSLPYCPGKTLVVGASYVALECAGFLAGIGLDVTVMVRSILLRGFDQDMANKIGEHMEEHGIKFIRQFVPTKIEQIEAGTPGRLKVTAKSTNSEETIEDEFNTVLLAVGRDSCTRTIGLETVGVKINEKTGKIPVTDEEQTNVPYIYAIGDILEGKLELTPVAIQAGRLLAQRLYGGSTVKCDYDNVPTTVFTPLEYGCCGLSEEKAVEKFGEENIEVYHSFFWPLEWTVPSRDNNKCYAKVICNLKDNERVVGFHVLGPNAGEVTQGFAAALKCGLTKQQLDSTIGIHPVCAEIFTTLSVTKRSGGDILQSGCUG
In short: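 Inhibition is scored from the loss of NADPH fluorescence between first and last reads of an 8-min kinetic run. Selenite (400 uM) was the substrate, added after 15 min compound preincubation at room temperature.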

[3] = biological target: Flap endonuclease 1 (Homo sapiens) (UniProt P39748); assay: qHTS Validation Assay for the Inhibitors of Human Flap endonuclease 1 (FEN1) (AID 488816); also: % is scaled to controls: 0 for no effect and ±100 for the full control effect
In short: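 Steps: add FEN1 (10 nM reagent) or buffer only; pin compounds; hold 15 min at room temperature; start with substrate, 50 nM final; read at 0 and 15 min; correct, normalize and fit a four-parameter Hill curve.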

[4] = biological target: M-phase phosphoprotein 8 (Homo sapiens) (UniProt Q99549); assay: qHTS Validation Assay for Inhibitors for MPP8 Chromodomain Interactions with Methylated Histone Tails (AID 488949);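 also: AlphaScreen signal from MPP8 chromodomain bound to biotinylated H3K9me3 peptide; top concentration of the series differs between compounds; % is scaled to controls: 0 for no effect and ±100 for the full control effect; nearly all actives have a fitted effect of over 55% in size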
Sequence of M-phase phosphoprotein 8 (Homo sapiens) (Q99549 whole entry, looked up): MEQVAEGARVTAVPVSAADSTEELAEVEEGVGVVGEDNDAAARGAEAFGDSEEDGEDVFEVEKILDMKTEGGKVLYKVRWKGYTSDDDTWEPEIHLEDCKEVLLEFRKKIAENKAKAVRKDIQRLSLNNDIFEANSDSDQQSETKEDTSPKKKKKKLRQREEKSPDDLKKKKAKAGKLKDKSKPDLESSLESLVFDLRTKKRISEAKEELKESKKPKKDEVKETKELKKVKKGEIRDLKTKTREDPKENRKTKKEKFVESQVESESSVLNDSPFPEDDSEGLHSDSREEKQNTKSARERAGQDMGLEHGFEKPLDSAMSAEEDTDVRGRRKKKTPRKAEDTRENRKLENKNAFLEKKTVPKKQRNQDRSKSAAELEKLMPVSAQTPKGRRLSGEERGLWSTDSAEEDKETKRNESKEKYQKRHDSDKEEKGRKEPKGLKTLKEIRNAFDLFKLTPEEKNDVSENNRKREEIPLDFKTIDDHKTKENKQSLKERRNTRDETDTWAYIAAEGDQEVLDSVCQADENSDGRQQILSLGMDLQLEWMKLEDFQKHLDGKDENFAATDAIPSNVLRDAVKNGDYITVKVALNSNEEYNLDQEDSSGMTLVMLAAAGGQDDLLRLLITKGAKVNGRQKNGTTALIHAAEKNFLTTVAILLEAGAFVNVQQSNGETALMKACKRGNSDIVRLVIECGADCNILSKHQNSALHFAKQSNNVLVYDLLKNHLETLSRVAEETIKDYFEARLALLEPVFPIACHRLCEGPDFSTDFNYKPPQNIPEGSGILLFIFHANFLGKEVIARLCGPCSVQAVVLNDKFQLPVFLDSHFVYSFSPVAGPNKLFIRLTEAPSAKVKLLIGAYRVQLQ
In short: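 MPP8 (50 nM) was preincubated with biotinylated H3(1-18)K9me3 peptide (50 nM) in PBS pH 7.4, 0.01% Tween-20 for 30 min at room temperature, then with compounds for 30 min; binding was detected by AlphaScreen.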

[5] = biological target: Chromobox protein homolog 1 (Homo sapiens) (UniProt P83916); assay: qHTS Validation Assay for Inhibitors of HP1-beta Chromodomain Interactions with Methylated Histone Tails (AID 488953); also: nearly all actives have a fitted effect of over 50% in size; also: potency is read from the fitted curve at half-maximal effect
Sequence of Chromobox protein homolog 1 (Homo sapiens) (P83916 whole entry, looked up): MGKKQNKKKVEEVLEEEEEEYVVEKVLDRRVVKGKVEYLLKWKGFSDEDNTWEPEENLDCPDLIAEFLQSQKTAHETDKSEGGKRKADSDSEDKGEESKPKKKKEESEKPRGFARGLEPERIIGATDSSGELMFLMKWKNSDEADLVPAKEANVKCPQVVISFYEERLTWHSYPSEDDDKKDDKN
In short: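 Compounds pinned into a preassembled complex of HP1-beta and trimethyl-K9 histone H3(1-18) biotin peptide (50 nM each; PBS pH 7.4, 0.01% Tween-20). After 30 min, bead-based AlphaScreen detection followed.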

[6] = biological target: Methanococcus maripaludis chaperonin (MmCpn) (UniProt Q6LX38); assay: High-Throughput Screening for Modulators of Cytosolic Chaperonin Activity: MmCpn Primary Screen (AID 488978);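 also: 50 nM MmCpn enzyme hydrolysing 30 µM ATP at 37 °C; 0% is about no effect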
Sequence of Methanococcus maripaludis chaperonin (MmCpn) (Q6LX38 1-543): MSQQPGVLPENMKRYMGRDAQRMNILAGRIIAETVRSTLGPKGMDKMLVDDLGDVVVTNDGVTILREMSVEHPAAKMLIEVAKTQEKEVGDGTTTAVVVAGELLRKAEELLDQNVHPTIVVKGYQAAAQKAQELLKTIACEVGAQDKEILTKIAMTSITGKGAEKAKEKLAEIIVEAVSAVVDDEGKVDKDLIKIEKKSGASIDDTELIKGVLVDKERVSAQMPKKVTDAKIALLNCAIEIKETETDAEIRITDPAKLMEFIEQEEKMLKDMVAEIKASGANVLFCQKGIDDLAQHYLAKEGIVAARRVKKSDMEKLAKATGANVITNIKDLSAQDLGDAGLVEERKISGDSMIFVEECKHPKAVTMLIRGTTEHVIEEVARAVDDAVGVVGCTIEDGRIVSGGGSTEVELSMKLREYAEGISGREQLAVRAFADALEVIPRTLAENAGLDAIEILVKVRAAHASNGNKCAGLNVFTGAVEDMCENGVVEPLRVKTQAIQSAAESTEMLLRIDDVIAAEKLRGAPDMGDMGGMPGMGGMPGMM
In short: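 MmCpn (50 nM final) was preincubated with compound 5 min at RT, then 30 uM ATP (final) was added and the reaction ran 10 min at 37C. ADP produced was detected by Transcreener HTRF (ex 320 nm; em 590/665 nm).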

[7] = biological target: D(1A) dopamine receptor (Homo sapiens) (UniProt P21728); assay: HTS Assay for Allosteric Agonists of the Human D1 Dopamine Receptor: Primary Screen for Potentiators (AID 488982); also: 0% is about no effect
Sequence of D(1A) dopamine receptor (Homo sapiens) (P21728 whole entry, looked up): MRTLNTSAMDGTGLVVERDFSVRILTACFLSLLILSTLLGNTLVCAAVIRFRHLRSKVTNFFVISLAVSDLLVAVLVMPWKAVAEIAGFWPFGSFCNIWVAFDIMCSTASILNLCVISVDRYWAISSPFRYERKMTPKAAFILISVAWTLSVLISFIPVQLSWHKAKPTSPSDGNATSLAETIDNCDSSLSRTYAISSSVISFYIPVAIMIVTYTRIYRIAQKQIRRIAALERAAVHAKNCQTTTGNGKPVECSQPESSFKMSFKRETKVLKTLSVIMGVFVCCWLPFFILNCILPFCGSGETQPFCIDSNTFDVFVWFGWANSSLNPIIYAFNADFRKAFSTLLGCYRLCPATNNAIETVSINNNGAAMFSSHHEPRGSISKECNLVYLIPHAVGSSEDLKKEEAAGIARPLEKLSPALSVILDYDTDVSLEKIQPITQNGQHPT
In short: (§1)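 Tetracycline-induced HEK293 T-REx cells force-coupled to calcium signalling were incubated overnight at 30 C and dye-loaded at room temperature. Calcium flux over 180 s after compound addition flagged agonists; a further 180 s read after EC20 dopamine flagged potentiators.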

[8] = Validation screen for small molecules that induce genotoxicity in human embryonic kidney (HEK293T) cells expressing luciferase-tagged ELG1 (AID 493106); also: 0% is about no effect
In short: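 In this validation screen, increased ELG1-luciferase signal flags compounds causing genetic stress. HEK293T reporter cells are treated 16 hr (37 °C, 5% CO2), developed with ONE-Glo for 30 min at room temperature, and imaged on a CCD-based reader.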

[9] = biological target: ATPase family AAA domain-containing protein 5 (Homo sapiens) (UniProt Q96QE3); assay: Validation screen for small molecules that inhibit ELG1-dependent DNA repair in human embryonic kidney (HEK293T) cells expressing luciferase-tagged ELG1 (AID 493107); also: nearly all actives have a fitted effect of over 70% in size; also: potency is read from the fitted curve at half-maximal effect
In short: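 Compounds reducing 5-fluorouridine-driven ELG1-luciferase signal in HEK293T cells were scored; exposure lasted 16 hr at 37 °C with luminescence detected via ONE-Glo.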

[10] = qHTS for Inhibitors of Cell Surface uPA Generation: Validation Assay (AID 493164);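 also: RAW 264.7 macrophage cells exposed to compound for 18 h; 0% is about no effect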
In short: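 Compounds are titrated over seven points (2.45 nM–38.3 uM final) onto pre-plated RAW 264.7 cells and incubated for 18 h. Retained intracellular ATP, measured with ATP-Lite, indicates blocked lethal factor entry.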

[11] = biological target: Transient receptor potential cation channel subfamily V member 1 (Homo sapiens) (UniProt Q8NER1); assay: HTS Assay for Compounds that Act as Enhancers of the Vanilloid Receptor 1 (AID 488979); also: 0% is about no effect
Sequence of Transient receptor potential cation channel subfamily V member 1 (Homo sapiens) (Q8NER1 whole entry, looked up): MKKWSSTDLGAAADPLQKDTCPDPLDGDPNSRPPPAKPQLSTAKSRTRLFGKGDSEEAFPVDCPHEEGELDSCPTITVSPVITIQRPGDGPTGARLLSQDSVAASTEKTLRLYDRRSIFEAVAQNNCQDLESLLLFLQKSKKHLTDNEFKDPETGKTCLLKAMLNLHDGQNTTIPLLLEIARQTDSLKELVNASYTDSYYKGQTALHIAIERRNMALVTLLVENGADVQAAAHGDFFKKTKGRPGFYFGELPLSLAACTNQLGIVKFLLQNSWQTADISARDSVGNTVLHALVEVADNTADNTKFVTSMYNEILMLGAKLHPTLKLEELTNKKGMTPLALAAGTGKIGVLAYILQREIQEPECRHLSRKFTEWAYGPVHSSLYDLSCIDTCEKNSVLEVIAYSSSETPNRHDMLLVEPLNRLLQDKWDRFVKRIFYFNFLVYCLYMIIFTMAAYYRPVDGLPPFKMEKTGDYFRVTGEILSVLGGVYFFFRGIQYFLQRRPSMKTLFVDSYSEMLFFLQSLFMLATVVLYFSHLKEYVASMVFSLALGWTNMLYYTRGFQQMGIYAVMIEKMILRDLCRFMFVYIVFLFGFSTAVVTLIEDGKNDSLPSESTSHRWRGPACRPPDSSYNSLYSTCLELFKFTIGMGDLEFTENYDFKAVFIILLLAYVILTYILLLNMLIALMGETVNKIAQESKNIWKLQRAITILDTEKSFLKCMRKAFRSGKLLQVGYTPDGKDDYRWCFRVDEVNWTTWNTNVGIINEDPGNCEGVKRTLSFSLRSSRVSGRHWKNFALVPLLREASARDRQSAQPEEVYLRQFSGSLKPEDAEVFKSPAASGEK
In short: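 TRPV1-expressing cells loaded with Fluo-8 calcium dye; compounds added and calcium influx read kinetically for 3 min (agonist phase), then capsaicin at EC20 added and read 2 min more for enhancement. Fluorescence ex 480/em 520 nm.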

[12] = biological target: D(1A) dopamine receptor (Homo sapiens) (UniProt P21728); assay: HTS Assay for Allosteric Agonists of the Human D1 Dopamine Receptor: Primary Screen for Antagonists (AID 488983);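 also: calcium flux response to an EC80 dopamine challenge measured with no-wash dye; nearly all actives have a fitted effect of over 65% in size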; also: potency is read from the fitted curve at half-maximal effect
In short: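 In this primary screen, compounds are applied to calcium-dye-loaded HEK293 T-REx cells with force-coupled D1 expression induced overnight at 30 C. An EC80 of dopamine follows the 180 s compound phase, and calcium is monitored for a further 180 s.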

[13] = biological target: Thyrotropin-releasing hormone receptor (Homo sapiens) (UniProt P34981); assay: qHTS for Small Molecule Agonists and Allosteric Enhancers of Human TRH Receptor: Validation Screen for Agonists (AID 493127;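 active = calcium activation more than 3 SD above the typical response in the agonist read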;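 also: intracellular calcium rise by fluo-8 fluorescence before TRH EC20 addition; 0% is about no effect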); settings: TRH receptor agonist cell assay; at 2 µM; stronger effect = higher value
Sequence of Thyrotropin-releasing hormone receptor (Homo sapiens) (P34981 whole entry, looked up): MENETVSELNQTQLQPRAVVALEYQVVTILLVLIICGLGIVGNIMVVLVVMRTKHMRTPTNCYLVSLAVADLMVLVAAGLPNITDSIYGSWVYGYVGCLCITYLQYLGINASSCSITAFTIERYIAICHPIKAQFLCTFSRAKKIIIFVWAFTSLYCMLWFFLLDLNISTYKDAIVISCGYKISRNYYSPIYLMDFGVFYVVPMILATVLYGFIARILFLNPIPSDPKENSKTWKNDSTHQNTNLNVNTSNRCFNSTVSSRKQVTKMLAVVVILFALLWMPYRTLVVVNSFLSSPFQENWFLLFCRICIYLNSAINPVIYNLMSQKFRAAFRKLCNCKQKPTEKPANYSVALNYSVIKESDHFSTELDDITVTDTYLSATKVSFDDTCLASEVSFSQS
In short: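 Kinetic fluorescence assay of agonist-induced calcium release: overnight-plated TRHR cells, room-temperature fluo-8 loading, baseline then compound addition with per-second reads.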

[14] = Nrf2 qHTS screen for inhibitors: Validation (AID 493153; active = well fitted inhibition curve with a large enough effect in the main read-out, with a control signal flat, not every such curve was filed as active; also: potency is read from the fitted curve at half-maximal effect); settings: Potency: luciferase luminescence; viability change: measured here: cytotoxicity max response
In short: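 In this counterscreened reporter format, each well gives two signals: CellTiter-Fluor fluorescence for cytotoxicity and ARE-luciferase luminescence for Nrf2 function. A549 ARE_Fluc cells in 5% FBS OPTI-MEM were exposed to compound titrations for 18-24 h.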

[15] = Validation screen for small molecules that induce DNA re-replication in SW480 colon adenocarcinoma cells (AID 504364); also: 0% is about no effect
In short: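 Hoechst-stained SW480 nuclei, imaged at 405 nm excitation after 48 hr compound exposure, were counted for elevated DNA content as the re-replication signal.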

[16] = biological target: Galactokinase (Homo sapiens) (UniProt P51570); assay: qHTS Validation Assay for Inhibitors of Human Galactokinase (GALK) (AID 493189); also: 0% is about no effect
Sequence of Galactokinase (Homo sapiens) (P51570 whole entry, looked up): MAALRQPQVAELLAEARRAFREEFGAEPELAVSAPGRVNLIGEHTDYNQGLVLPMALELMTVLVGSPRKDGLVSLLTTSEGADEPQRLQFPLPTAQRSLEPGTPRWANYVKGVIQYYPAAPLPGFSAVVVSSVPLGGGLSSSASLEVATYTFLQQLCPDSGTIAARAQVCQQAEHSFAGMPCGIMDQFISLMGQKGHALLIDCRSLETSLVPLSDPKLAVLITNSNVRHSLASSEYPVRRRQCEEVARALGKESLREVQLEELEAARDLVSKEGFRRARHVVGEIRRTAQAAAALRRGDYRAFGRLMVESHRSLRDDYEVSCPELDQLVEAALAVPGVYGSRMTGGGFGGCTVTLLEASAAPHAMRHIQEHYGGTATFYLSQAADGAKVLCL
In short: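 GALK (5 nM) with 35 uM ATP and 100 uM galactose in HEPES pH8.0, MgCl2, NaCl, DTT, BSA; 1 h at room temperature. Residual ATP read by Kinase-Glo Plus luminescence after 10 min.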

[17] = biological target: Thioredoxin reductase 1, cytoplasmic (Rattus norvegicus) (UniProt O89049); assay: qHTS Assay for Substrates of Mammalian Selenoprotein Thioredoxin Reductase 1 (TrxR1) (AID 488772);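 also: series mostly up to about 57 µM; 0% is about no effect; a drop in NADPH fluorescence below the no-compound background marks a TrxR1 substrate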
In short: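 In this dual-purpose format, potential substrates are identified from the first fluorescence read after selenite addition, not from the 8-minute delta. Rat enzyme is preincubated with NADPH and then with compound at ~22 deg C.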

[18] = biological target: Thyrotropin receptor (Homo sapiens) (UniProt P16473); assay: qHTS Assay for Antagonists of the Thyroid Stimulating Hormone Receptor (AID 488980); also: series mostly up to about 58 µM; 0% is about no effect
In short: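 HEK293 cells transfected with human TSHR, suspended in HEPES-buffered HBSS with 70 uM RO 20-1724, were treated with compounds plus TSH at EC80 (4 nM final). cAMP was measured by competitive HTRF (cryptate anti-cAMP antibody, cAMP-d2 acceptor).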

[19] = biological target: D(1A) dopamine receptor (Homo sapiens) (UniProt P21728); assay: HTS Assay for Allosteric Agonists of the Human D1 Dopamine Receptor: Primary Screen for Agonists (AID 488981); also: 0% is about no effect
In short: as §1

C[N+]1(C)CCCCC1COC(=O)C(O)(c1ccccc1)c1ccccc1 (stereo not drawn)
inactive: Potency [1]

CCCCCCCCCC(=O)O[C@H]1CC[C@H]2[C@@H]3CCC4=CC(=O)CC[C@]4(C)[C@H]3CC[C@]12C
inactive: Potency [1]

O=[N+]([O-])/C=C/c1ccc2c(c1)OCO2
inactive: Potency [3] | Potency [4] | outcome [6] | Potency [7] | Potency [8] | outcome [10]
active: Potency [2] 7.52 µM | Potency [5] 14.1 µM | Potency [9] 20.6 µM

CCC(=O)O[C@@](Cc1ccccc1)(c1ccccc1)[C@@H](C)CN(C)C
inactive: Potency [1]

C[N+](C)(C)CCOC(=O)CBr
inactive: Potency [2] | Potency [4] | Potency [5] | outcome [6] | outcome [11] | Potency [7] | Potency [12] | Potency [8] | Potency [9] | activation [13] 1.06% | Potency [14] | outcome [10] | Potency [15]
-12.9%: viability change [14]

CCCN1CCC[C@@H](c2cccc(O)c2)C1
-15.6%: viability change [14]
active: Potency [12] 11.2 µM
inactive: Potency [2] | Potency [4] | Potency [5] | outcome [6] | Potency [7] | Potency [8] | Potency [9] | Potency [14]

CC(=O)O[C@H]1CC[C@H]2[C@@H]3CCC4=CC(=O)CCC4=C3C=C[C@]12C
inactive: Potency [1]

COc1ccc2c(c1OC)C(=O)OC2C1c2cc3c(cc2CCN1C)OCO3 (stereo not drawn)
inactive: outcome [11] | activation [13] -4.69% | outcome [16]

O=S1(=O)N(CCN2CC=C(c3c[nH]c4cc(F)ccc34)CC2)c2cccc3c2N1CCC3
inactive: outcome [17] | outcome [6] | outcome [11] | outcome [18] | Potency [19] | Potency [7] | Potency [8] | outcome [10] | outcome [16]
-15.7%: viability change [14]
active: Potency [5] 39.8 µM | activation [13] 52.8% | Potency [14] 23.1 µM
